88 compounds from PubChem BioAssay AID799 (SRMLSC, 2007) can be followed below.

Molecules are shown by their SMILES. Screen size: about 140,000 compounds; about 840 (0.6%) were called active. What follows is part of a selection rich in actives, with near analogues and random picks from the rest. A number with no mark means an inactive call.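 How the source made its calls: active means viability gain under doxorubicin at or above a set limit, the compound median plus 3 SD (cut at about 4.7% in these data); inactive means the rest.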

The nature of the assay: protection of MRP-1-high cells against doxorubicin toxicity – H69AR cells, CellTiter-Glo, MRP-1 activator project, primary screen (AID 799).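 Further: MRP-1 overexpressing cells given doxorubicin 25 µM after compound pretreatment; 18-22 h compound pretreatment then 72 h with doxorubicin before readout; 0% = doxorubicin-only wells and 100% = vehicle-treated cells without doxorubicin.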 The settings on record: viability rescue, at 10 µM, stronger effect = higher value.
Turning to `CN1/C(=C\C(=O)c2cccnc2Cl)C(C)(C)c2ccccc21`, the viability increase is -0.96%.

Turning to `CC1CCc2sc(C(=O)N/N=C/C3CCCCC3)cc2C1` (stereo not drawn), the viability increase is -1.48%.

As for `CN1/C(=C\C(=O)c2oc3ccccc3c2N)C(C)(C)c2ccccc21`, the viability increase is 5.19% (active).

With `CCC(C(=O)OCC(=O)Nc1c(Cl)cc(Cl)cc1Cl)c1ccccc1` (stereo not drawn), the viability increase was 0.97%.

Regarding `NC1=NC(=O)C(Cc2cccc(Cl)c2Cl)S1` (stereo not drawn), the viability increase was -0.15%.

As to `Cc1cccc2cc(CN(Cc3cccs3)C(=S)NCc3ccco3)c(=O)[nH]c12`, the viability increase is 5.98% (active).

`COc1ccc(C(=O)ON=C2c3ccccc3-c3ccccc32)cc1OC`: the viability increase was -0.45%.

Regarding `CN(C)CCCNC(=S)NCc1ccc(Cl)cc1`, the viability increase was -0.81%.

`COC(C(=O)NCc1ccccc1C)c1ccccc1` (stereo not drawn): the viability increase is -0.37%.

`COc1ccc(/C=C/C(=O)Nc2ccc3c(c2)OCCO3)cc1OC`: the viability increase was -2.17%.

With `COc1ccc(C(=O)Nc2ccccc2C(=O)N/N=C/c2ccccc2OC)cc1`, the viability increase is -3.65%.

In the case of `CC(=O)Cc1nsc(NC(=O)c2ccc(COc3ccc(C)cc3)o2)n1`, the viability increase was -0.06%.

As to `CS(=O)(=O)N(CC(=O)N1CCN(Cc2ccc3c(c2)OCO3)CC1)c1ccc2c(c1)OCO2`, the viability increase was -1.42%.

`Cc1[nH]c2ccccc2c1/C=N\NC(=O)Cn1nnc(-c2ccccc2)n1`: the viability increase was 3.22%.

For the compound `N#C/C(C(=O)N1CCOCC1)=C1/SC(Cc2ccc(F)cc2)C(=O)N1c1ccccc1` (stereo not drawn), the viability increase is -0.96%.

`COc1cc2c(cc1/C=C1/NC(=O)N(c3ccccc3)C1=O)OCO2`: the viability increase is 0.58%.

`O=C(Nc1ccccc1)c1ccc2c(c1)OCO2`: the viability increase was -0.11%.

Consider `O=C1CCCC(O)=C1N=Nc1ccc2ncsc2c1`, for which the viability increase is -2.88%.

As for `Cc1ccc(C2C3=C(Nc4[nH]n(-c5ccccc5)c(=O)c42)c2ccccc2C3=O)cc1` (stereo not drawn), the viability increase is -0.43%.

As to `Cc1cc(C(=O)OCC(=O)Nc2ccc(F)c(F)c2)c(C)o1`, the viability increase was 7.91% (active).

With `O=c1[nH]cnc2c1c(-c1ccccc1)cn2-c1ccc(F)cc1`, the viability increase is -1.33%.

Regarding `O=C(COc1ccc2oc3c(c2c1)CCCC3)Nc1ccccn1`, the viability increase is 5.27% (active).

For the compound `CCC1(C)Cc2c(sc3nnn(CC(=O)Nc4ccc(Cl)cc4)c(=O)c23)CO1` (stereo not drawn), the viability increase is 9.27% (active).

As to `S=C(NCCc1ccccc1)NCc1ccccc1Cl`, the viability increase was -1.54%.

Consider `Cc1ccc(OCc2nnc(SC3CCc4ccccc4C3=O)n2C)cc1` (stereo not drawn), for which the viability increase is 7.21% (active).

Consider `CC(C)(C)c1ccc(C(=O)CSc2ncn[nH]2)cc1`, for which the viability increase was 9.85% (active).

With `COc1ccc([N+](=O)[O-])cc1NC(=O)CCc1ccccc1`, the viability increase was -1.62%.

In the case of `O=C(NCc1ccco1)C1CCCN(S(=O)(=O)c2cnc[nH]2)C1` (stereo not drawn), the viability increase was -1.18%.

In the case of `C=CCNC(=O)c1ccccc1NC(=O)c1ccc(Cl)c(S(=O)(=O)Nc2cccc(C)c2C)c1`, the viability increase was 5.97% (active).

Take `Cc1ccc(CN2C(=O)N/C(=C/c3cc(C)n(-c4ccccn4)c3C)C2=O)cc1`: the viability increase was 2.22%.

As to `Cc1ccc(O)c(-c2cc(C(=O)NCc3ccccc3)[nH]n2)c1`, the viability increase is -1.43%.

For `Oc1c(C(c2cccs2)N2CCN(c3ccc(F)cc3)CC2)sc2ncnn12` (stereo not drawn), the viability increase is 10.6% (active).

Take `Cn1c(=O)c(Sc2ccc(Cl)cc2)c(O)c2ccccc21`: the viability increase is -2.5%.

Consider `COc1cc(C2C(N3C(=O)c4ccccc4C3=O)C(=O)N2c2ccc(C)c(C)c2)cc(OC)c1OC` (stereo not drawn), for which the viability increase is -3.6%.

Consider `CCn1c2ccccc2c2cc(NC(=O)COC(=O)c3ccccc3Br)ccc21`, for which the viability increase was -1.59%.

With `CC(C)(C)c1ccc(C(=O)NCc2nnc(SCC(=O)N3CCCc4ccccc43)n2-c2ccccc2)cc1`, the viability increase is -0.43%.

As for `COCC(C)n1c(C)cc(C(=O)CSc2cc(C)c3ccccc3n2)c1C` (stereo not drawn), the viability increase is 0.22%.

With `Cc1ccc(N2C(=O)C3C(c4ccccc4)(C2=O)C3(c2ccccc2)c2ccccc2)cc1` (stereo not drawn), the viability increase is 5.37% (active).

Take `COC(=O)c1ccc(C(=O)Nc2cc(Cl)ccc2Cl)cc1NC(=O)c1ccccc1C`: the viability increase is -3.01%.

As to `CCOC(=O)c1cnc2ccc(F)cc2c1Nc1ccc2c(c1)OCCO2`, the viability increase is -1.56%.

For the compound `OC(COc1ccc2c(c1)CCC2)CN1CCN(c2cccc(Cl)c2)CC1` (stereo not drawn), the viability increase is -3.05%.

For the compound `CCN(C(=O)COC(=O)c1c(NC(C)=O)sc(C)c1C)C1CCS(=O)(=O)C1` (stereo not drawn), the viability increase was -2.05%.

With `Cc1ccc(C(=O)NC(C)c2ccccc2)cc1Br` (stereo not drawn), the viability increase is 2.53%.

In the case of `CCn1cc(/C=C2/SC(=S)NC2=O)c(C)n1`, the viability increase was -3.74%.

Regarding `Cc1ccccc1NC(=O)CSC1=NCCN1`, the viability increase was 5.48% (active).

Consider `CCc1ccc(NC2Nc3cc(C)nn3S2)cc1` (stereo not drawn), for which the viability increase is 1.66%.

As for `Cc1ccc(C(=O)/C=C/Nc2ccc(S(=O)(=O)Nc3onc(C)c3C)cc2)cc1`, the viability increase was -1.44%.

Take `COc1cccc(/C=N\NC(=O)C2=NNC(=O)C2C)c1O` (stereo not drawn): the viability increase is 8.24% (active).

For `Cc1cccc(C)c1-n1c(C)cc(/C=C2\C(=O)NN(c3ccccc3)C2=O)c1C`, the viability increase was 7.89% (active).

On to `COc1ccc(-c2nn(-c3ccccc3)cc2C(=O)Nc2nccs2)cc1OC`, for which the viability increase is -4.27%.

For `COc1ccc2nc(Nc3nc4ccc(NC(C)=O)cc4s3)sc2c1`, the viability increase is -4.94%.

Take `Oc1c(C(c2ccco2)N2CCC3(CC2)OCCO3)sc2ncnn12` (stereo not drawn): the viability increase was 0.05%.

As for `Cc1ccc(C(=O)C(=S)N2CCOCC2)cc1`, the viability increase is -2%.

Regarding `Cc1cc(NS(=O)(=O)c2ccc(NC(=S)NC(=O)c3ccc(F)cc3Cl)cc2)no1`, the viability increase is -2%.

Consider `N/C(=N\OC(=O)N1c2ccccc2Sc2ccccc21)c1ccc(Br)cc1`, for which the viability increase is -2.4%.

With `COc1ccc(C2CC(c3cccs3)=NN2C(=O)COC(=O)c2cc3ccccc3cc2O)cc1OC` (stereo not drawn), the viability increase was -0.45%.

With `COc1ccc(NS(=O)(=O)c2ccc(NC(=O)C(C)(C(F)(F)F)C(F)(F)F)cc2)nn1`, the viability increase was -0.72%.

On to `CC1CCN(C(=O)c2ccc(CSc3ccc(Cl)cc3)cc2)CC1`, for which the viability increase was -2.43%.

Take `COc1cccc(/C=N/Nc2ncc(C(F)(F)F)cc2Cl)c1O`: the viability increase was -4.98%.

For the compound `Clc1ccc(COn2c(-c3ccc(Cl)cc3Cl)nc3ncccc32)cc1`, the viability increase was -3.46%.

For `O=C(C1CC1)N1CCN=C1SCc1ccc(Cl)cc1`, the viability increase was 4.76% (active).

For `CCn1nc(C)c(NC(=O)/C=C/c2ccc(OC)c(COc3ccc(Br)cc3)c2)c1C`, the viability increase is 3.69%.

Consider `O=C(COC(=O)Cc1ccc(F)cc1)Nc1cc(S(=O)(=O)N2CCOCC2)ccc1N1CCCC1`, for which the viability increase was 0.15%.

For the compound `O=c1cc(CN2CCN(S(=O)(=O)/C=C/c3ccccc3)CC2)c2ccc(O)cc2o1`, the viability increase is -2.59%.

As to `COc1cccc(/C(C)=N/Nc2ncc(Cl)cc2Cl)c1`, the viability increase is -1%.

For `COC(=O)c1ccccc1NC(=O)CSc1ccccn1`, the viability increase is -0.18%.

For the compound `CC(O)c1nc2ccccc2n1Cc1ccc([N+](=O)[O-])cc1` (stereo not drawn), the viability increase was -1.44%.

For `Cc1ccccc1-n1c(C)cc(/C=C2\NC(=O)NC2=O)c1C`, the viability increase is -4.81%.

As for `O=C(/C=C/c1ccccc1)Nc1nnc(SCC(=O)c2ccc3ccccc3c2)s1`, the viability increase is -5.32%.

For the compound `N#CC1(NC(=O)COc2ccc3oc4ccccc4c3c2)CCCCC1`, the viability increase was 0%.

Consider `COc1ccc2c(c1)C(SCC(=O)NCc1ccccc1)CC(C)(C)O2` (stereo not drawn), for which the viability increase was -1.61%.

As for `COc1ccc(N2C(=O)C(CC(=O)Nc3ccc(F)cc3)N(CCc3cccs3)C2=O)cc1` (stereo not drawn), the viability increase is 5.39% (active).

In the case of `CCCC(=O)Nc1cccc(NC(=S)NC(=O)C(C)Oc2ccc(Cl)cc2Cl)c1` (stereo not drawn), the viability increase is -2.06%.

Regarding `Cc1c(Cl)cccc1NC(=O)CC1SC(=NCC2CCCO2)NC1=O` (stereo not drawn), the viability increase is 2.61%.

Turning to `Cc1ccc(N2C(=O)C(Cc3ccccc3)NC2=S)cc1` (stereo not drawn), the viability increase was -0.7%.

Turning to `C/C(=N/NS(=O)(=O)c1ccccc1)c1ccc(NC(=O)C(F)(F)F)cc1`, the viability increase is -0.61%.

On to `Cc1ccc(C(=O)COC(=O)CCCC(=O)NC2CCCCC2)cc1[N+](=O)[O-]`, for which the viability increase is -1.8%.

Consider `COc1cc2c(cc1NC(=O)COC(=O)/C=C/c1ccccc1)oc1ccccc12`, for which the viability increase is -4.74%.

Regarding `CCCN(CC1COc2ccccc2O1)C(=S)Nc1ccc(C)cc1` (stereo not drawn), the viability increase is -0.89%.

For `COc1ccc(OCC(O)CNC(=O)Nc2ccc(Cl)cc2)cc1` (stereo not drawn), the viability increase is 2.65%.

`N=c1n(CCc2ccccc2)c2ccccc2n1Cc1ccccc1F`: the viability increase was -4.33%.

Regarding `CC(C)(C)NC(=O)C(=O)NCc1ccncc1`, the viability increase was -2.66%.

`COc1cc(C(=S)NC2CCCCC2)ccc1O`: the viability increase is -2.71%.

As to `COc1cc(NC(=S)NCCSc2ccc(C)cc2)cc(OC)c1`, the viability increase is -3.24%.

On to `CCc1nnc(NS(=O)(=O)c2ccc(NS(=O)(=O)c3ccccc3)cc2)s1`, for which the viability increase was -0.5%.

Take `C/C(=N\NS(=O)(=O)c1ccc(Cl)cc1)c1ccc(NC(=O)c2ccco2)cc1`: the viability increase was -2.49%.

In the case of `Cc1cccc2cc(CN(C(=O)c3cccs3)c3ccccc3)c(=O)[nH]c12`, the viability increase was -0.07%.

As for `O=C(CSc1nc2ccccc2[nH]1)N/N=C/C=C\c1ccccc1[N+](=O)[O-]`, the viability increase was -1.58%.
